Giardia kill: Giardia lamblia killing; activity change, % at 7.66 µM, hits read low; AID 540267; Giardia lamblia trophozoite viability; 340,000 compounds, 0.15% hits; in the data active = activity change below about -80%; inconclusive = between about -30% and that limit;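 also: parasites exposed to compound for two days anaerobically before the ATP read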
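Viability, read as ATP luminescence: trophozoites at 100 cells/well, compound added, 48 hrs anaerobic at 37 deg C, then 15-30 min room-temperature development before reading.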
FBPA coupling cs: coupling enzyme interference in Giardia aldolase counter-screen; activity change, negative = inhibition, % at 58.2 µM, hits read low; coupling enzyme system counterscreen, AmpLite Red fluorescence; 290,000 compounds, 0.67% hits; in the data active = activity change below about -30%
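Final compound at 57.5 uM, incubated 10 min at RT with coupling enzyme reagent (glyceraldehyde-3-phosphate), then 20 min with substrate and AmpLite Red detection. Fluorescence read at 525/598 nm; tests interference with the coupling assay, not aldolase inhibition.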
Sfp inh: Sfp phosphopantetheinyl transferase inhibition. Potency, µM, hits mostly inhibitors. 310,000 compounds, 3.5% hits. Biochemical Sfp PPTase activity, qHTS. Q9F4F7;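 also: the enzyme is Sfp with the accession as filed and its product quenches rhodamine fluorescence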
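Fluorescence-quenching assay with 15 nM Sfp, 5 uM rhodamine-CoA and 12.5 uM BHQ-2-labelled ybbR peptide in pH 7.6 Hepes/MgCl2 buffer. Enzyme was pre-incubated with compound for 15 min at room temperature. Rate was taken from the 30-min fluorescence change (525/598 nm).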
ELG1 DNA repair: ELG1-dependent DNA repair inhibition; HEK293T ELG1-luciferase reporter, luminescence, 16 h; DNA damage induced by 5-fluorouridine; 330,000 compounds, 2.3% hits; AID 504467; Potency, µM (series often up to 46.1 µM), usual class: inhibitors; also: nearly all actives have a fitted effect of over 55% in size
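Overnight (16 hr) co-exposure of 2,000 cells/well to 5-fluorouridine and compound at 37 °C preceded detection. Luciferase was quantified via ONE-Glo luminescence; loss of signal denotes inhibition.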
Hits are given with their value; – = inactive; ? = inconclusive; · = no result given; ! = repeats disagree. This is a sample that favours compounds with a hit; in the whole collection about 5.5% have one here. Unless noted, calls follow the shape of the dose curve; as a rule, active = well fitted curve in the direction sought with a large enough effect; inconclusive = small, poorly fitted or top-dose-only effect, or another doubt; inactive = no such curve, though single readings can be large; an effect the other way counts as inactive or inconclusive.

SMILES | Giardia kill | FBPA coupling cs | Sfp inh | ELG1 DNA repair
Brc1ccccc1C1=Nn2c(nnc2-c2ccco2)SC1 | ? | – | – | –
COc1ccc(-c2[nH]c3ccccc3c2SCCNC(=O)c2ccccc2)cc1 | – | – | – | 16µM
Cc1cc2nc(-c3ccc[nH]c3=O)n(Cc3ccc(F)cc3)c2cc1C | – | – | – | –
C=CCn1cnc2c(c1=O)c1nc3ccccc3nc1n2/N=C/c1ccccn1 | – | – | – | 12µM
COC(=O)C1=C(C(=O)OC)[C@@H]2N(C)c3ccccc3[C@@]23C[C@@H](C(=O)OC)N(S(=O)(=O)c2ccc(OC)cc2)C3=N1 | · | – | – | ·
COc1cc(OC)c(OC)cc1/C=N/n1c(-c2n[nH]c3c2CCC3)n[nH]c1=S | – | – | 22µM | ?
Cc1ccc(CCN2CCN=C2Nc2ccccc2)cc1 | – | · | · | –
CC(C)(C)OC(=O)NC(Cc1ccccc1)C(=O)NC1COC2CC(n3cc(F)c(=O)[nH]c3=O)OC12 (stereo not given) | – | – | – | ·
O=C(O)c1cccc(Nc2ncnc3ccccc23)c1 | – | – | – | –
O=C1C=C(O)c2ccccc2C1=O | · | – | 79.4µM! | ·
COc1ccc(CNCCC(c2ccc(F)cc2)c2ccc(OC)cc2)cc1 (stereo not given) | – | – | – | –
Cc1ccc(/C=C/C(=O)NCc2cccs2)cc1 | – | – | ? | ?
CC(=O)c1ccc(NC(=O)/C(=C\c2ccco2)NC(=O)c2ccco2)cc1 | – | – | – | –
Oc1ccc(-c2csc(-c3ccccc3)n2)cc1O | – | – | 56.2µM | ?
CC(C)[C@H](NS(=O)(=O)c1ccccc1F)C(=O)NC1CCCCC1 | – | · | · | 5.2µM
O=C1C(=O)N(CCN2CCOCC2)C(c2ccccn2)/C1=C(/O)c1ccccc1 (stereo not given) | – | – | 56µM | ?
CN(C)/C=N/c1nc(Sc2ccc(C(F)(F)F)cc2[N+](=O)[O-])n[nH]1 | – | – | – | –
COc1ccc(C(=O)CC(=O)c2ccc(C(C)(C)C)cc2)cc1 | – | – | – | ·
O=c1c2cc(Cl)ccc2nc(-c2ccc([N+](=O)[O-])cc2)n1O | – | – | – | 18µM
CCCC(=O)Nc1ccc2nc(SCC(=O)Nc3ccc(N4CCOCC4)c(Cl)c3)sc2c1 | – | – | – | ?
S=c1[nH]nc(-c2cccnc2)n1-c1ccccc1 | – | – | 79.4µM | –
COc1ccc(-c2c(C)nn3c(N4CCOCC4)cc(C)nc23)cc1OC | – | – | – | 16µM
O=C(CSc1nccc(=O)[nH]1)c1ccccc1Br | – | – | 50µM | –
CC(C)(O)C#Cc1ccc(CN2CCCC(CNC(=O)c3ccco3)C2)cc1 (stereo not given) | – | · | – | –
Cc1cc(C)c(C#N)c(N2CCN(CCOc3ccc(Cl)cc3)CC2)n1 | – | – | ? | 18.4µM
SMILES | Giardia kill | FBPA coupling cs | Sfp inh | ELG1 DNA repair
COC(=O)C1C2C=CC3(CN(CC4CCCO4)C(=O)C13)O2 (stereo not given) | – | -79 | ? | –
CC1=CC(C)(C)N(C(=O)CNC2CCCCC2)c2cc(C)ccc21 | – | – | 79µM | –
CCOC(=O)C=C(C(=O)OCC)C(=O)OCC | – | – | 18µM | –
COc1cc2cnc(-c3ccccc3)c(-c3ccc(C#N)cc3)c2cc1OC | – | · | · | 23µM
CCCCc1ccc(NC(=O)Nc2cnccn2)cc1 | – | – | – | ?
OC(COCc1ccc(Cl)cc1)CN1CCN(CC(O)COCc2ccc(Cl)cc2)CC1 (stereo not given) | – | – | – | 20.6µM
CC1CCN(C2=NC(=O)/C(=C/c3cn(-c4ccccc4)nc3-c3cccc(S(=O)(=O)N(C)C)c3)S2)CC1 | – | – | – | 5.17µM
Cc1c(CCC(=O)NCCCn2ccnc2)c(=O)oc2c(C)c3oc4c(c3cc12)CCCC4 | – | – | – | –
C/C(=N\Nc1nccnc1Cl)c1ccc(Br)cc1 | – | – | – | –
O=c1cc(-c2cccnc2)oc2c1ccc1ccccc12 | – | – | – | –
C=CC[C@@H]1C=C[C@@H](O/N=C\[C@@H](NS(=O)(=O)c2ccc(C)cc2)[C@H](C)/C=C\CC(=O)OC)[C@@H](CO)O1 | · | – | – | ·
COc1ccc(CCNC(=O)c2cc(-c3ccncc3)nc3c(Cl)cccc23)cc1OC | – | – | – | ?
O=C(COC(=O)c1ccccc1)NC12CC3CC(CC(C3)C1)C2 | – | · | · | –
Cc1cc(Cl)ccc1NNC(N)=S | – | – | 50.1µM | –
COc1cccc2sc(NNC(=O)C3COc4ccccc4O3)nc12 (stereo not given) | – | – | 79.4µM | ?
Cc1ccc(C(=O)NC(C)c2nnc(SCC(=O)NC3CCCC3)n2C)cc1 (stereo not given) | – | · | – | –
O=S(=O)(c1ccccc1OC(F)(F)F)N1CCN(c2ccnc3cc(Cl)ccc23)CC1 | – | · | – | 20.6µM
CNc1nc(NCc2ccccc2)c2ccccc2n1 | – | – | – | –
COc1ccc(S(=O)(=O)NCC2CCCN(Cc3ccc(OC)cc3F)C2)cc1 (stereo not given) | – | · | – | –
O=C(N=Nc1c(O)n(Cc2ccccc2)c2ccccc12)c1ccncc1 | – | – | – | 18µM
COc1cc(NC(=O)c2cc([N+](=O)[O-])ccc2NC(=O)CNC2CCCCC2)cc(OC)c1 | – | – | – | 21µM
CCc1ccccc1N(C)S(=O)(=O)c1cc(-c2cc(C)no2)ccc1OC | – | – | – | ?
NC(=S)NNc1cc(Cl)cc(Cl)c1 | – | – | 14.1µM | –
CSc1nc2c(c(=O)n1C)SC(C)C2 (stereo not given) | – | – | 50µM | ?
COc1ccc(C2CC(=O)CCN2S(=O)(=O)c2ccc(C)cc2)cc1 (stereo not given) | – | · | · | ·
SMILES | Giardia kill | FBPA coupling cs | Sfp inh | ELG1 DNA repair
CCOc1ccc(S(=O)(=O)NCc2ccncc2)cc1NC(=O)c1ccccc1 | – | · | · | 4.1µM
COc1ccc(-c2csc(NC(=O)CSCc3c(C)noc3C)n2)cc1OC | – | · | – | 11.6µM
Cc1nc(NS(=O)(=O)c2ccccc2)sc1NC(=O)OC(C)C | – | – | 50µM | –
C=CCn1c(SCC(=O)N2CCOCC2)nc2scc(-c3ccco3)c2c1=O | – | – | 2.8µM | ?
Cc1ccc(OCc2ccc(C(=O)N3CCOCC3)cc2)cc1C | – | – | 35µM | ?
CS(=O)(=O)c1ccc(C(=O)Nc2nc(-c3ccco3)c(-c3ccco3)s2)cc1 | – | · | · | –
COc1cc2ccccc2cc1C(=O)N1CC(C)CC(C)C1 (stereo not given) | ? | · | – | ?
COc1ccc(C(=O)CSc2nnc(-c3ccco3)n2CC2CCCO2)cc1 (stereo not given) | – | – | 45µM | –
COc1ccc(NCc2nnc(SCC(=O)N3CCCc4ccccc43)n2C)cc1 | – | -38 | – | –
CN[C@H]1[C@@H](O)[C@@H](NC)[C@@H]2O[C@@]3(O)C(=O)C[C@@H](C)O[C@H]3O[C@H]2[C@H]1O | · | – | – | ·
COc1ccc(C(C)NC(=O)c2ccncc2)cc1OC (stereo not given) | – | – | – | –
CCOC(=O)C(=CNc1ccc(-c2ccco2)c(Cl)c1)C(=O)OCC | – | – | 28.2µM | ?
CN1CCN(C(=O)c2ccc(S(=O)(=O)c3ccc(Br)cc3)cc2)CC1 | – | – | – | ?
Cc1cc(C)c(S(N)(=O)=O)c(C)c1N(C)S(=O)(=O)c1ccc(Cl)cc1 | – | · | – | –
Cc1ccc(S(=O)(=O)c2c(N)n(CCN3CCOCC3)c3nc4ccccc4nc23)cc1C | – | – | – | ?
CCn1c2ccccc2c2cc(NC(=O)c3cccc(OC)c3OC)ccc21 | – | – | – | 15µM
Cc1ccccc1NC(=O)COC(=O)/C=C/c1cn(-c2ccccc2)nc1-c1cccnc1 | – | – | ? | ?

Source: PubChem BioAssay
